Source: PubChem BioAssay (NCI)
This is part of a sample that, as a whole, favours compounds with a hit. Of some 79,000 tested, about 15% had one in any assay. No stated cut-off is given here; in the data, active means growth inhibition above about 70%; inactive means the rest.

Columns and labels:
[1] = NCI Yeast Anticancer Drug Screen. Data for the rad50 strain (AID 155);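 further: 0% = growth of vehicle-only cultures of the same strain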; conditions: S. cerevisiae rad50 strain growth inhibition, stronger effect = higher value; at 50.0 µM unless noted
Outline: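 Inhibition values express reduced yeast growth in compound-treated cultures relative to vehicle-treated controls.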

[2] = NCI Yeast Anticancer Drug Screen. Data for the mec2-1 strain (AID 157); conditions: S. cerevisiae mec2-1 strain, stronger effect = higher value; at 50.0 µM unless noted
Outline: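 Using mec2-1 yeast: add compound, measure growth, express inhibition versus vehicle-treated cultures.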

[3] = NCI Yeast Anticancer Drug Screen. Data for the sgs1 mgt1 strain (AID 161);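 further: 0% = growth of cultures given vehicle only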; conditions: S. cerevisiae sgs1 mgt1 strain, stronger effect = higher value; at 50.0 µM unless noted
Outline: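 Compounds are added to genetically altered yeast, and growth is compared with cultures given vehicle alone to give percent inhibition.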

[4] = NCI Yeast Anticancer Drug Screen. Data for the cln2 rad14 strain (AID 165);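 further: 0% = growth equal to vehicle treated cultures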; conditions: S. cerevisiae cln2 rad14 strain, stronger effect = higher value; at 50.0 µM unless noted
Outline: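 Yeast strain cln2 rad14, bearing defects in cell cycle control and DNA repair, serves as the test system; values reflect growth inhibition compared with vehicle.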

[5] = NCI Yeast Anticancer Drug Screen. Data for the bub3 strain (AID 167); conditions: S. cerevisiae bub3 mutant strain, stronger effect = higher value; at 50.0 µM unless noted
Outline: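 Steps: expose the mutant yeast strain to compound; grow alongside vehicle-treated cultures; measure growth; express inhibition against the vehicle cultures.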

[6] = NCI Yeast Anticancer Drug Screen. Data for the mlh1 rad18 strain (AID 175); conditions: S. cerevisiae mlh1 rad18 strain growth inhibition, stronger effect = higher value; at 50.0 µM unless noted
Outline: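 Steps: expose repair-defective yeast to compound; measure growth; express inhibition against vehicle-treated controls.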

Measured: growth inhibition

O=C1C(Br)=C[C@H]2C3C=CC(Br)(C3=O)[C@@H]12 (stereo not given in full)
inactive: [1] 20.8% | [2] 14.9% | [3] 14.9% | [4] 25.2% | [5] 15.6% | [6] 23.6%

CCOC(=S)Nc1ccccc1[N+](=O)[O-]
inactive: [1] 8.05% | [2] -10.6% | [3] 0.05% | [4] -57.6% | [5] -23.6% | [6] -9.15%

CC1(C)CC[C@]2(C(=O)O)CC[C@]3(C)C(=CC[C@@H]4[C@@]5(C)CC[C@H](O)C(C)(C)[C@@H]5CC[C@]43C)[C@@H]2C1
inactive: [1] -3.7% | [2] 4.4% | [3] -7.5% | [4] 13.2% | [5] 0.1% | [6] -3.9%

Cc1c(CCCl)c(N=P(c2ccccc2)(c2ccccc2)c2ccccc2)n2c(nc3ccccc32)c1C#N
inactive: [1] 29.1% | [2] -2.1% | [3] -7.75% | [4] 12.5% | [5] -5.05% | [6] 18.6%

COc1cc(Br)c(CC(NC=O)c2ccc(OC)c(OC)c2OC)cc1OC (stereo not given)
inactive: [1] 0.4% | [2] -0.1% | [3] -6.95% | [4] -7.8% | [5] -1.5% | [6] 23.9%

O=[N+]([O-])c1cc(COc2ccc(Cl)c(Cl)c2)ccc1Cl
inactive: [1] 1.8% | [2] 30.3% | [3] 38.5% | [4] -0.95% | [5] 46.4% | [6] 35.8%

CCC1(CC)C(=O)NN(C(=O)c2ccc(Cl)cc2)C1=O
inactive: [1] -4.9% | [2] -22.9% | [3] 28.4% | [4] 7.15% | [5] -5.6% | [6] -37.5%

Nc1ncnc(N)c1NC(=O)c1ccc2ccccc2c1
inactive: [1] 8.95% | [2] 35.1% | [3] -1.55% | [4] -1.85% | [5] -20.4% | [6] -21.4%

CCCCCCC1OCC(CC)([N+](=O)[O-])CO1 (stereo not given)
inactive: [1] -13.8% | [2] -9.6% | [3] 1.15% | [4] -39.8% | [5] -23.6% | [6] -12.9%

Cc1cc(C)c(S(=O)(=O)Oc2ccccc2)c(C)c1
inactive: [1] -14.9% | [2] -7.15% | [3] -8.5% | [4] 1.7% | [5] 11.8% | [6] -36.7%

COc1cccc2cc3c(cc12)C(=O)C(C)=C(C)C3=O
inactive: [1] -1.65% | [2] -3.6% | [3] -3.45% | [4] -9.25% | [5] 6.8% | [6] 2.55%

CCOC(=O)N1CCc2cc(OC)c(OC)cc2C1Cc1ccc(OC)c(OC)c1 (stereo not given)
inactive: [1] -2.2% | [2] -8.75% | [3] -7.7% | [4] 12% | [5] 1.95% | [6] -5.5%

CC1=NN(c2ccc(S(=O)(=O)O)cc2)C(=O)C1N=Nc1ccc(-c2ccc(N=Nc3ccc(O)c(C(=O)O)c3)c(C)c2)cc1C (stereo not given)
inactive: [1] 17.6% | [2] 20.9% | [3] 17.3% | [4] 17.1% | [5] 23.4% | [6] 30.7%

CCOC(=O)C(Cc1ccc(Cl)cc1)(NC(C)=O)C(=O)OCC
inactive: [1] -1.25% | [2] -13.6% | [3] -4.25% | [4] -23.9% | [5] 14.4% | [6] -10.4%

COP(=O)(OC)/C(=C/c1cn(C(C)=O)c2ccccc12)NC(C)=O
inactive: [1] -21% | [2] -49.9% | [3] -13.1% | [4] 13.1% | [5] 15.4% | [6] -8.25%

CC(=O)N(C(C)=O)c1c(N)n(C)c(=O)[nH]c1=O
inactive: [1] 12.7% | [2] -4.85% | [3] 6.6% | [4] 14.3% | [5] 2.75% | [6] 8.5%

CN(C)C(=O)Sc1cccc([N+](=O)[O-])c1
inactive: [1] 9.5% | [2] -14.9% | [3] -21.8% | [4] -38.3% | [5] 10.5% | [6] -25.6%

CC(C)NS(=O)(=O)OCC(O)(CC(Cl)(Cl)Cl)c1ccccc1 (stereo not given)
inactive: [1] 23.8% | [2] 4.2% | [3] 16.9% | [4] 21.9% | [5] 11.7% | [6] 38.7%

O=NNc1ccc(S(=O)(=O)c2ccc3ccccc3c2)cn1
inactive: [1] 31.7% | [2] 12.8% | [3] -24.9% | [4] -8.95% | [5] -25.6% | [6] -88.5%

O=[N+]([O-])c1ccc(S(=O)(=O)O)cc1
inactive: [1] 43.6% | [2] 25.1% | [3] 37.5% | [4] -22.7% | [5] 9.65% | [6] 43.1%

Cc1ccc(S(=O)(=O)OCCOCCOS(=O)(=O)c2ccc(C)cc2)cc1
inactive: [1] 30.8% | [2] -0.4% | [3] 2.25% | [4] 4% | [5] 18.9% | [6] 17.8%

NC(=O)Nc1ccccc1-c1ccccc1
inactive: [1] -0.6% | [2] -11.2% | [3] 13.8% | [4] -26.4% | [5] -10.8% | [6] 7.45%

Cc1nc2ccncc2[nH]1
inactive: [1] -7.7% | [2] -1.3% | [3] -17.4% | [4] 0.05% | [5] -10.6% | [6] -8.2%

CN(C)Cc1cc(-c2c(Cl)cccc2Cl)no1
inactive: [1] -18.8% | [2] -10.5% | [3] -10.4% | [4] 4% | [5] 7.1% | [6] -13.6%

C=C1CC(COc2ccc3c(C)c(C)c(=O)oc3c2C)(c2ccccc2)OC1=O (stereo not given)
inactive: [1] 8.85% | [2] -3.75% | [3] 23.9% | [4] 4.85% | [5] 6.7% | [6] 21.4%

CC(C)(C)SC(=S)SCC(=O)c1ccc(F)cc1
inactive: [1] 4.35% | [2] -36.4% | [3] 8.65% | [4] -10.4% | [5] -1.65% | [6] 1.5%

COC1CCC2(C)C(CCC3C4CCC(OC(C)=O)C4(C)CCC32)O1 (stereo not given)
inactive: [1] 1.65% | [2] -9.55% | [3] -9.45% | [4] -6.7% | [5] -1.95% | [6] -14.8%

CC(=O)OCCc1cccnc1/C=N/O
inactive: [1] -12.9% | [2] -22.5% | [3] -1.4% | [4] 20.6% | [5] -16.4% | [6] -5.2%

c1ccc(C2(c3ccc(C4(c5ccccc5)Oc5ccccc5S4)[nH]3)Oc3ccccc3S2)cc1 (stereo not given)
inactive: [1] 20.4% | [2] -12.2% | [3] -4.4% | [4] 11.6% | [5] -16.7% | [6] 20.2%

CS(=O)(=O)c1nc2[nH]cnc(=S)c2[nH]1
inactive: [1] 8% | [2] -8.2% | [3] -3.5% | [4] 10.9% | [5] 20.9% | [6] -7.1%

CC1CCC2COC(=O)CCC2(C)C1C (stereo not given)
inactive: [1] 5.95% | [2] 0.7% | [3] -9.75% | [4] -40.9% | [5] -17.4% | [6] -22.9%

CC1CC[N+](C)(CC(=O)c2ccc(-c3ccc(C(=O)C[N+]4(C)CCC(C)CC4)cc3)cc2)CC1 (stereo not given)
inactive: [1] -8.2% | [2] 1.4% | [3] -12.7% | [4] 22.9% | [5] -3.15% | [6] -10.2%

CC1=NN2C(c3ccc([N+](=O)[O-])cc3)=CSC2=NC(C)(C)C1
inactive: [1] 20.6% | [2] -5.6% | [3] 5.7% | [4] -5% | [5] -4.95% | [6] -11.6%

CC(=O)Nc1ccc(C2NCc3cnc(C)nc3N2)cc1 (stereo not given)
inactive: [1] 0.35% | [2] -0.75% | [3] 0.15% | [4] -6.95% | [5] 10.2% | [6] 0.95%

CCOC(=O)CC(C#N)(C#N)CC(=O)OCC
inactive: [1] 4.15% | [2] 21.3% | [3] 5.85% | [4] -0.1% | [5] 26.8% | [6] -0.55%

Cc1ccc(Nc2nc(-c3ccc(-c4ccc([N+](=O)[O-])cc4)o3)cs2)cc1
inactive: [1] 20.5% | [2] 19.5% | [3] 31.8% | [4] 31.5% | [5] 28.7% | [6] 44%

Cc1ccnc(NCCCNc2nccc(C)n2)n1
inactive: [1] 22.6% | [2] -1.4% | [3] 14.1% | [4] 36.8% | [5] 5.2% | [6] 22.3%

O=C1COC(=O)CO1
inactive: [1] -15.6% | [2] -18.9% | [3] -5.7% | [4] 34.2% | [5] 8.55% | [6] -10.7%

CO/N=C1/OC(=O)OCC1(c1ccccc1)c1ccccc1
inactive: [1] 5.45% | [2] -3.4% | [3] 2.7% | [4] 11.1% | [5] 6.3% | [6] -3.3%

CCOC(=O)C1(Cc2ccccc2)Cc2cc3c(cc2C1)CCC3
inactive: [1] -23.1% | [2] -50.5% | [3] -23.7% | [4] -3.5% | [5] 2.6% | [6] -2.5%
